Reference: PubChem BioAssay (NCATS)
“And” between values parts separate entries of the source, which are not always exact repeats. Equal entries are not always repeated. Results filed as inconclusive are left out. The source made the active and inactive calls. Unless noted, calls follow the shape of the dose curve; as a rule, active = well fitted curve in either direction with a large enough effect (not every such curve was filed as active); inconclusive = small, poorly fitted or top-dose-only effect, or another doubt; inactive = flat fitted curve, though single readings scatter.

What was measured:
[1] = AP1 Signaling Pathway (AID 357); settings: ME-180 AP-1-bla reporter, EGF-induced, beta-lactamase ratio, 5 h;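 also: ME-180 reporter cells stimulated with EGF at its EC50 level; % is scaled to controls: 0 for no effect and ±100 for the full control effect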
Summary of the method: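 Cells are seeded overnight, exposed to compound titrations and an EC50 level of EGF for 5 hours at 37 °C, then loaded with CCF4 dye for 2.5 hours. Beta-lactamase activity under the AP-1 element is read as a blue/green ratio.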

[2] = NFAT Signaling Pathway (AID 444); settings: Jurkat NFAT-bla M1, carbachol, beta-lactamase ratio, 5 h;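 also: carbachol stimulus at about its EC50 of 1 µM final; % is scaled to controls: 0 for no effect and ±100 for the full control effect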
Summary of the method: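 Read-out: CCF4 FRET ratio (460 nm/530 nm) after 1 h RT dye loading, used for %activity and AC50 from titration series. Cells: Jurkat NFAT-β-lactamase/M1 line, treated with compound plus 1 uM carbachol for 5 h, 37 °C.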

[3] = Stat Signaling Pathway (AID 446); settings: ME-180 (cervical carcinoma) SIE beta-lactamase reporter, IL-6 stimulated, 5 h;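 also: ME-180 cervical cancer cells given 40 pM IL-6 alongside compound; SIE-controlled beta-lactamase reporter measured as 460/530 nm FRET emission ratio; % is scaled to controls: 0 for no effect and ±100 for the full control effect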
Summary of the method: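 Overnight-plated ME-180 cells bearing a STAT Inducible Element beta-lactamase reporter; 5 h co-exposure to compound and 40 pM IL-6; values normalized to 300 pM IL-6 and 125 nM JAK inhibitor controls.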

[4] = target: Glucocorticoid receptor (Homo sapiens) (UniProt P04150); assay: GR-GFP Redistribution (AID 450;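 active = compounds whose dose series gives a full or clear partial fitted curve of increased nuclear translocation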; also: potency is read from the fitted curve at half-maximal effect); settings: U2OS GR-GFP nuclear translocation, laser cytometry, 2 h
Chain of Glucocorticoid receptor (Homo sapiens) (P04150 whole entry, looked up, the tested form may be a part): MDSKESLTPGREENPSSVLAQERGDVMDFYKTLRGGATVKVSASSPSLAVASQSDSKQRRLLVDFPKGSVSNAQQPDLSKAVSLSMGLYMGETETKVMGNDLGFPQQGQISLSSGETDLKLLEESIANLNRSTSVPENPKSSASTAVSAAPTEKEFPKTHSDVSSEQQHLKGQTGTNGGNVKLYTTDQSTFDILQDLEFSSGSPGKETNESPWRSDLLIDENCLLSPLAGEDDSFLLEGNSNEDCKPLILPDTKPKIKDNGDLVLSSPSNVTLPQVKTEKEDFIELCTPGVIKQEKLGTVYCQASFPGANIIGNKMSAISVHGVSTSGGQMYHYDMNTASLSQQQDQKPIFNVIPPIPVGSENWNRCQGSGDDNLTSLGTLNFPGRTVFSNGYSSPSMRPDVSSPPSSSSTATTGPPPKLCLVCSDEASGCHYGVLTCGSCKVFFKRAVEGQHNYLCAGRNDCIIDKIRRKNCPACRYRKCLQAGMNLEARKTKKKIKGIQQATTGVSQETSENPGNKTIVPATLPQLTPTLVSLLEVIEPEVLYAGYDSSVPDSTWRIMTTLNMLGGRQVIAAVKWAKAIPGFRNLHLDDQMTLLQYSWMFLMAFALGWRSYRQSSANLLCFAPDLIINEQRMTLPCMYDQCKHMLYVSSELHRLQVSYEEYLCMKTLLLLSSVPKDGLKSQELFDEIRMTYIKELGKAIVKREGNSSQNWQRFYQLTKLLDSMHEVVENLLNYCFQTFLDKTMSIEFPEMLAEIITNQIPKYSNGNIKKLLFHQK

[5] = target: Glucocorticoid receptor (Homo sapiens) (UniProt P04150); assay: GR-EFC Redistribution (AID 451; calls by dose curve; also: potency is read from the fitted curve at half-maximal effect); settings: CHO-K1 GR-EFC translocation, beta-gal luminescence, 2 h
Summary of the method: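 Translocation of GR-ED fusion to nuclear EA restores b-gal, read by luminescence after 1 h room-temperature detection. Engineered CHO-K1 biosensor cells, 1,000/well, exposed 2 h at 37 C to titrations up to 46 uM final.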

[6] = target: Mitogen-activated protein kinase 10 (Mus musculus) (UniProt Q61831); assay: JNK3 AlphaScreen Assay (AID 530); settings: JNK3 lysate, c-Jun phosphorylation; series mostly up to 57.1 µM;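 also: kinase came from lysate of stimulated human HepG2 cells; signal reports phosphorylation of biotinylated GST-cJun 1-79 at Ser73 with 10 µM ATP; % is scaled to controls: 0 for no effect and ±100 for the full control effect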
Summary of the method: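 Kinase buffer: 20 mM Tris-HCl pH 7.6, 10 mM MgCl2, 1 mM DTT, 0.1 mM Na3VO4, 0.01% Tween-20; ATP 10 uM. Substrate biotin-GST-cJun(1-79), enzyme from activated HepG2 lysates. Detection by Ser73 phospho-antibody AlphaScreen.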

[7] = target: Cytochrome P450 1A2 (Homo sapiens) (UniProt P05177); assay: p450-cyp1a2 (AID 410; calls by dose curve; also: potency is read from the fitted curve at half-maximal effect;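 as to activity change, negative = inhibition: -100% = full effect of reference inhibitor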); settings: recombinant CYP1A2, luciferin-ME demethylation, luminescence; series mostly up to 57 µM
Chain of Cytochrome P450 1A2 (Homo sapiens) (P05177 whole entry, looked up): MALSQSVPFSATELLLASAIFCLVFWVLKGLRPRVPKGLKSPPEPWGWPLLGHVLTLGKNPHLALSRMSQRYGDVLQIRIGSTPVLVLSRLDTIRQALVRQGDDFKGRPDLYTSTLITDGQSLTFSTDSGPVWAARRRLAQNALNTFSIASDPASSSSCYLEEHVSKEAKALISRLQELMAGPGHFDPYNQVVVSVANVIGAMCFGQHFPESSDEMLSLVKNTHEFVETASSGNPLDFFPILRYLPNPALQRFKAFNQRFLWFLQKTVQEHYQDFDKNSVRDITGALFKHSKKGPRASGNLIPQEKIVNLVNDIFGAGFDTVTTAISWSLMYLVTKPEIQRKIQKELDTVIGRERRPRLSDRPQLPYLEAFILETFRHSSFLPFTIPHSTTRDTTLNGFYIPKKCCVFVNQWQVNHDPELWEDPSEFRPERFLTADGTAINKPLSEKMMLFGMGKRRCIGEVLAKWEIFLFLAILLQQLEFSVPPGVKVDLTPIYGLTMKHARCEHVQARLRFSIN
Summary of the method: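 Read-out is luminescence from luciferin produced by CYP1A2 demethylation of Luciferin-ME (100uM, at Km). Detection reagent stopped the 60 min NADPH-dependent reaction; signals were normalized to 57 uM furafylline.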

[8] = Cell Viability - BJ (AID 421; calls by dose curve;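 also: potency is read from the fitted curve at half-maximal effect; cells exposed to compound for 40 hours at 37 °C before readout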); settings: BJ fibroblast viability, qHTS
Summary of the method: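 Quantitative HTS: ATP depletion in BJ cells after 40 hr compound exposure in complete culture medium, detected with CellTiter-Glo; AC50 from standard Hill fits.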

[9] = Cell Viability - Jurkat (AID 426;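 active = dose-dependent loss of cell ATP signal giving a full or clear fitted curve, ranked by lower potency value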;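 also: potency is read from the fitted curve at half-maximal effect; cells exposed to compound for 40 hours at 37 °C before ATP read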); settings: qHTS
Summary of the method: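 Cytotoxicity was scored as loss of cellular ATP, measured by luciferase-based luminescence, in Jurkat clone E6-1 cells after 40 h compound treatment; tamoxifen and doxorubicin served as positive controls.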

[10] = Cell Viability - Hek293 (AID 427;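 active = compounds whose dose-response curve shows a full or clear partial loss of cell viability, called from curve shape rather than a numeric limit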;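 also: potency is read from the fitted curve at half-maximal effect; cells exposed to compound for 40 hours at 37 °C before reading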); settings: qHTS
Summary of the method: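 AC50 values derive from Hill-modelled concentration-response of ATP-based luminescence, normalized between DMSO-only and 100 uM tamoxifen controls. Cells were exposed in complete culture medium for 40 hr at 37 °C before detection.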

[11] = Cell Viability - HepG2 (AID 433; calls by dose curve;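 also: potency is read from the fitted curve at half-maximal effect; potency for ATP loss meaning cytotoxicity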); settings: qHTS
Summary of the method: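 Cytotoxicity is scored as loss of intracellular ATP in HepG2 cells exposed to compounds for 40 h. Concentration-response curves, normalized to DMSO and 100 uM tamoxifen, give AC50 values.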

[12] = Cell Viability - MRC5 (AID 434; calls by dose curve;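 also: potency is read from the fitted curve at half-maximal effect; cells exposed to compound for 40 hours at 37 °C; potency reflects cytotoxicity seen as loss of intracellular ATP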); settings: MRC5 lung fibroblast viability, qHTS
Summary of the method: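 AC50 values come from Hill-equation fits of intracellular ATP loss, measured by CellTiter-Glo luminescence. Normal lung fibroblasts (MRC5) had 40 hr compound treatment at 37 C, normalized between DMSO and 100 uM tamoxifen.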

[13] = Cell Viability - SK-N-SH (AID 435; calls by dose curve;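 also: potency is read from the fitted curve at half-maximal effect; compound exposure lasted 40 h at 37 °C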); settings: SK-N-SH neuroblastoma cell viability qHTS
Summary of the method: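 Cells seeded at 1500 per well and incubated 5 hr at 37 °C. Compound added, then 40 hr at 37 °C. CellTiter-Glo added, 20 min at room temperature, luminescence read.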

[14] = Cell Viability - N2a (AID 540; active = well fitted curve in the direction sought with a large enough effect; an effect the other way counts as inactive or inconclusive;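 also: cells exposed to compound for 40 h at 37 °C; plate controls were DMSO alone for no effect and tamoxifen control for full effect; nearly all actives have a fitted effect of over 45% in size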); settings: N2a mouse neuroblastoma cell viability; series mostly up to 92.2 µM
Summary of the method: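 In this qHTS cytotoxicity screen, ATP-dependent luciferase luminescence reports viable N2a cells after a 40 hr compound exposure in complete culture medium. Potencies are AC50 values from standard Hill equation fits.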

[15] = Cell Viability - NIH 3T3 (AID 541; active = well fitted curve in the direction sought with a large enough effect; an effect the other way counts as inactive or inconclusive;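 also: plate controls were DMSO alone for no effect and tamoxifen positive control for full effect; nearly all actives have a fitted effect of over 25% in size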); settings: NIH 3T3 cell viability, qHTS; series mostly up to 92.2 µM
Summary of the method: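 In this cytotoxicity screen, acute toxicity is scored as an ATP drop measured by CellTiter-Glo in NIH 3T3 fibroblasts following a 40 hr, 37 °C incubation with compound.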

[16] = Cell Viability - HUV-EC-C (AID 542; active = well fitted curve in the direction sought with a large enough effect; an effect the other way counts as inactive or inconclusive; also: % is scaled to controls: 0 for no effect and ±100 for the full control effect; nearly all actives have a fitted effect of over 35% in size); settings: HUV-EC-C endothelial cell viability, qHTS; series mostly up to 92.2 µM
Summary of the method: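 Concentration-dependent ATP loss in HUV-EC-C cells is the measure. Exposure lasts 40 hr at 37 °C; luminescence follows CellTiter-Glo addition, and Hill fits give AC50.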

[17] = Cell Viability - H-4-II-E (AID 543; active = well fitted curve in the direction sought with a large enough effect; an effect the other way counts as inactive or inconclusive; also: % is scaled to controls: 0 for no effect and ±100 for the full control effect; nearly all actives have a fitted effect of over 35% in size); settings: H-4-II-E rat hepatoma viability; series mostly up to 92.2 µM
Summary of the method: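 AC50 from Hill-modelled qHTS concentration-response curves. H-4-II-E rat hepatoma cells in complete medium, 40 hr exposure at 37 °C, viability by CellTiter-Glo ATP luminescence.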

[18] = Cell Viability - SH-SY5Y (AID 544; active = well fitted curve in the direction sought with a large enough effect; an effect the other way counts as inactive or inconclusive;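 also: 0% = DMSO alone and -100% = 100 µM tamoxifen; nearly all actives have a fitted effect of over 55% in size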); settings: SH-SY5Y neuroblastoma cell viability; series mostly up to 92.2 µM
Summary of the method: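 Quantitative HTS in SH-SY5Y neuroblastoma cells, 40 hr treatment at 37 °C, ATP content by luciferase luminescence; AC50 from Hill fits.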

[19] = Cell Viability - Renal Proximal Tubule (AID 545; active = well fitted curve in the direction sought with a large enough effect; an effect the other way counts as inactive or inconclusive;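 also: 0% = DMSO only and -100% = 100 µM tamoxifen; nearly all actives have a fitted effect of over 40% in size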); settings: renal proximal tubule cells viability, primary cells of rat origin; series mostly up to 91.7 µM
Summary of the method: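 Cytotoxicity is scored as a concentration-dependent drop in cellular ATP in primary rat renal proximal tubule cells exposed for 40 hr. AC50 derives from Hill modelling.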

[20] = Cell Viability - Mesenchymal (AID 546; active = well fitted curve in the direction sought with a large enough effect; an effect the other way counts as inactive or inconclusive;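 also: cells exposed to compound for 40 hours before reading; 0% = DMSO only and -100% = 100 µM tamoxifen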); settings: mesenchymal cells viability, qHTS; series mostly up to 91.7 µM
Summary of the method: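 CellTiter-Glo luminescence (intracellular ATP, 20 min room temperature) after 40 hr compound exposure at 37 °C of 1000 glomerulus-derived human kidney mesenchymal cells/well; AC50 values obtained by fitting qHTS concentration-response data to the Hill equation.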

COc1ccc([C@@H]2CNC(=O)C2)cc1OC1CCCC1
inactive: activity change, negative = inhibition ([1]; at 17.2 µM (top of the series)) -7.88% | activity change, negative = inhibition ([1]; at 38 µM (top of the series)) -7.79% | activity change, negative = inhibition ([2]; at 17.2 µM (top of the series)) 2.36% | activity change, negative = inhibition ([2]; at 38 µM (top of the series)) 11.5% | activity, negative = inhibition ([3]; at 17.2 µM (top of the series)) -9.88% | activity, negative = inhibition ([3]; at 38 µM (top of the series)) -0.129% | Potency [4] > 46 µM and > 20.6 µM | Potency [5] > 46 µM and > 20.6 µM | Potency [6]

c1coc(CNc2ncnc3nc[nH]c23)c1
inactive: activity change, negative = inhibition ([1]; at 17.2 µM (top of the series)) 2.59% | activity change, negative = inhibition ([2]; at 17.2 µM (top of the series)) 1.53% | activity, negative = inhibition ([3]; at 17.2 µM (top of the series)) -16.6% | Potency [4] > 20.6 µM and > 46 µM | Potency [5] > 20.6 µM and > 46 µM | Potency [6]

CCOC(=O)C1=C(C)NC(=S)NC1c1cccc(O)c1 (stereo unspecified)
inactive: Potency [4] > 46 µM | Potency [5] > 46 µM | Potency [6]
active: Potency [7] 39.8 µM

CN1[C@H]2CC(OC(=O)[C@@H](CO)c3ccccc3)C[C@H]1[C@H]1O[C@H]12 (stereo partly specified)
inactive: activity change, negative = inhibition ([1]; at 17.2 µM (top of the series)) 19.5% | activity, negative = inhibition ([3]; at 17.2 µM (top of the series)) -3.14%
active: activity change, negative = inhibition ([2]; at 17.2 µM (top of the series)) -45.8%

CN(N=O)C(=O)N[C@H]1C(O)OC(CO)[C@@H](O)[C@H]1O (stereo partly specified)
inactive: Potency [7] | Potency [4] > 46 µM | Potency [5] > 46 µM | Potency [6]

CC(C)[C@H](CO)Nc1nc(Nc2cccc(Cl)c2)c2ncn(C(C)C)c2n1
inactive: Potency [4] > 46 µM | Potency [5] > 46 µM | Potency [6]
active: activity change, negative = inhibition ([1]; at 38 µM (top of the series)) -111% | Potency [7] 2 µM and 316 nM | activity, negative = inhibition ([3]; at 38 µM (top of the series)) -81.5%

Cc1cc(O)c2c(c1)C(=O)c1cccc(O)c1C2=O
inactive: Potency [8] > 92 µM | Potency [9] > 92 µM | Potency [10] > 92 µM | Potency [11] > 92 µM | Potency [12] > 92 µM | Potency [13] > 92 µM | Potency [6] | outcome [14] | outcome [15] | outcome [16] | outcome [17] | outcome [18] | outcome [19] | outcome [20]
